# Results from ChEMBL document CHEMBL1201862, “PubChem BioAssay data set” (2004).
# The whole screen tested about 400,000 compounds, of which about 2,100 (0.53%) were called active. Roughly 14% stayed inconclusive and do not appear here. The sample holds actives, similar compounds and a random draw of the others, so the mix is not that of the screen. The rule behind the calls is not given here.
# Biological target: Ataxin-2 (Homo sapiens) (UniProt Q99700)
# Assay: qHTS for Inhibitors of ATXN expression.
# Type: functional
# Sequence of Ataxin-2 (Homo sapiens) (Q99700 whole entry): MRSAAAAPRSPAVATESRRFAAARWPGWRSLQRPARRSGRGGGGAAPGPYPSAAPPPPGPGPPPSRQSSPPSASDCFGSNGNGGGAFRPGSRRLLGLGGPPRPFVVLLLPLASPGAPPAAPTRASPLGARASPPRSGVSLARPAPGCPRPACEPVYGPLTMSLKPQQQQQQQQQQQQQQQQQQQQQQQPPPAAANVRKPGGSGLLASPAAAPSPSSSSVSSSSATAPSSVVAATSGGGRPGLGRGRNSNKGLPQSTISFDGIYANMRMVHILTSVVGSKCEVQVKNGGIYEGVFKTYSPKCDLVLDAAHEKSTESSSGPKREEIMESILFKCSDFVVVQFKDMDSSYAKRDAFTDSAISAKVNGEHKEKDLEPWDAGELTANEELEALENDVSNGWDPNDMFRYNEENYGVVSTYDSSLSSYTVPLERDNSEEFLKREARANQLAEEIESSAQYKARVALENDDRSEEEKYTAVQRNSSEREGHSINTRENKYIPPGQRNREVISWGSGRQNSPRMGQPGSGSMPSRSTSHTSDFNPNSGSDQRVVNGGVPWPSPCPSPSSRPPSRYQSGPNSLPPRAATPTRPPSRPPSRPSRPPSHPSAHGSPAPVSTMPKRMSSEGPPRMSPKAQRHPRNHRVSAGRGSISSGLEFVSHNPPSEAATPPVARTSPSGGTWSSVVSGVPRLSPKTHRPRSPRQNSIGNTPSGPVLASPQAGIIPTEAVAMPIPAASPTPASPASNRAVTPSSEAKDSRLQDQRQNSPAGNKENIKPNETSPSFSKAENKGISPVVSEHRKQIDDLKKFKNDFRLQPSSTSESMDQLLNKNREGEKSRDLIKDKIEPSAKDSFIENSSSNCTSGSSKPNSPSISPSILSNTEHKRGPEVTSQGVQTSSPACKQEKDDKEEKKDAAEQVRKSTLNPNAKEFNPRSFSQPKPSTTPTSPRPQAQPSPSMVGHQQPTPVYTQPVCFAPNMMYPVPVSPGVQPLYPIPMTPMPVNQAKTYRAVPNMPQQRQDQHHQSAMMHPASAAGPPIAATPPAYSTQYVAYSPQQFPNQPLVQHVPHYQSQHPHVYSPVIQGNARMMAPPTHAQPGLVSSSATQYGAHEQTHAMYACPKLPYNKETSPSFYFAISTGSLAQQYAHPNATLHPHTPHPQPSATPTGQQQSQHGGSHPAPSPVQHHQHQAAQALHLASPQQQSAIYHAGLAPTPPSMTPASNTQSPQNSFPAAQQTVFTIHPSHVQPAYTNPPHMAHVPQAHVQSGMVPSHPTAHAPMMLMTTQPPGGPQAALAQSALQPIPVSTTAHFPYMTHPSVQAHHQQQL
row,SMILES,Potency
1,CCCCC(=O)NC(c1ccco1)c1cc(Cl)c2cccnc2c1O (configuration not stated),inactive
2,COCCCn1c(=N)c(C(=O)NCC2CCCO2)cc2c(=O)n3ccccc3nc21 (configuration not stated),inactive
3,CCN(CC(=O)Nc1cc(Cl)ccc1C)C(=O)C1CCCCC1,inactive
4,COc1ccc(-c2nnc(-c3ccc(F)cc3)o2)cc1,inactive
5,CCOC(=O)CSC1=NC(=O)/C(=C\c2ccc(OC(C)=O)cc2)S1,28.2 µM (active)
6,CCN(CC)c1nc(-c2ccccc2)ncc1S(=O)(=O)c1ccc(C)cc1,inactive
7,COc1cccc(C(=O)Nc2ccc3[nH]c(O)nc3c2)c1OC,inactive
8,O=C(O)c1cc(-c2ccc(-c3ccc(F)cc3)o2)nc2ccccc12,inactive
9,O=C(c1cccnc1)N1CCN(Cc2ccc3ccccc3c2)CC1,inactive
10,CN1C(=O)/C(=N\C2CCCCC2)c2c3ccccc3c(O)c3cccc1c23,inactive
11,CCOc1ccc(C2C(C(=O)OC)=CN(CCOC)C=C2C(=O)OC)cc1,inactive
12,O=C(Nc1ccc2cccnc2c1)c1ccc(Br)cc1,inactive
13,Cc1ccc(C(=O)Nc2ccc3c(c2)OCO3)cc1NC(=O)c1ccco1,inactive
14,COc1cc(CNC(C)(C)CO)cc(Br)c1OCc1ccccc1,inactive
15,Cc1ccc(/C=C2/SC(=S)N(CCC(=O)N3CCN(C)CC3)C2=O)cc1,11.9 µM (active)
16,CN1CCN(C2Cc3ccccc3Sc3cc(C(F)(F)F)ccc32)CC1 (configuration not stated),39.8 µM (active)
17,COc1ccc(Cl)cc1CNCCCSc1ncccn1,inactive
18,CCN1C(=O)c2cccc3c(S(=O)(=O)NC(Cc4ccccc4)C(=O)O)ccc1c23 (configuration not stated),inactive
19,CCOc1ccc2nc(N3CCC(C(=O)N4CCN(c5ncccn5)CC4)CC3)sc2c1,inactive
20,CCCCn1nc(C(=O)Nc2cc(C(F)(F)F)ccc2N2CCOCC2)ccc1=O,39.8 µM (active)
21,Nc1ccc2c3c(cccc13)C(=O)N(c1ccccc1)C2=O,inactive
22,CCCCCn1c(-c2cccc(C)c2)nc2ccccc21,35.5 µM (active)
23,O=C(O)c1ccc(-n2cc(-c3cc4ccccc4oc3=O)nc2S)cc1,inactive

row,SMILES,Potency
1,COc1ccccc1-c1ccc(SCc2cccc(F)c2)nn1,inactive
2,CC1=NOC(=O)/C1=C\c1ccc(-c2ccc(Cl)cc2Cl)o1,35.5 µM (active)
3,CC(=O)c1cccc(NC(=O)C(C)OC(=O)c2cccc(S(=O)(=O)N3CCN(C)CC3)c2)c1 (configuration not stated),inactive
4,O=C(CNC(=O)c1ccc(Cl)cc1)Nc1ccccc1C(F)(F)F,inactive
5,Cc1cccc(NC(=O)CSc2nc3ccc(NC(=O)c4ccccc4)cc3s2)c1,39.8 µM (active)
6,Cc1nn(CC(=O)N2CCN(c3ccc(Cl)cc3)CC2)c(=O)c2cccn12,inactive
7,COc1ccc(-c2cc(C(=O)Nc3cc(S(N)(=O)=O)ccc3C)c3ccccc3n2)cc1OC,inactive
8,Cc1ccc(Cc2cnc(NC(=O)/C(C#N)=C/c3ccc(-c4ccc([N+](=O)[O-])cc4)o3)s2)cc1,22.4 µM (active)
9,Oc1c(C(Nc2cccc(C(F)(F)F)c2)c2ccncc2)ccc2cccnc12 (configuration not stated),inactive
10,CCCSC(=S)c1c(C)nn(-c2ccccc2)c1O,22.4 µM (active)
11,CCOC(=O)c1[nH]c2ccc(F)cc2c1NC(=O)CN1CCN(C/C=C/c2ccccc2)CC1,39.8 µM (active)
12,C=CCn1c(NC(=O)c2ccccc2Cl)c(C#N)c2nc3ccccc3nc21,inactive
13,CCOc1ccc(Nc2nc(N)nc(CSC(=S)N3CCN(c4ccccc4)CC3)n2)cc1,inactive
14,Cn1c(C(=O)NCC2CCCO2)cc2c(=O)n3ccccc3nc21 (configuration not stated),inactive
15,C=CC[C@@H](CC(=O)N(CCO)Cc1ccccc1)C(=O)N[C@@H](COC(=O)[C@H](CC=C)CC(=O)OC(C)(C)C)Cc1c[nH]c2ccccc12,22.4 µM (active)
16,COCCNC(=O)c1cc2nc3c(c(C(F)(F)F)n2n1)CCc1ccccc1-3,inactive
17,Cc1ccc(C(=O)c2c(C)oc3c2C(=O)C(=O)c2ccccc2-3)cc1,39.8 µM (active)
18,CCOC(=O)c1sc(-c2ccc(Cl)cc2)nc1O,inactive
19,C=CCn1c(SCC(=O)NC2CCCCC2)nc2ccccc2c1=O,inactive
20,CSc1ncc(C(=O)Nc2ccccc2Cl)c(C)n1,inactive
21,Cc1c(CCC(=O)O)c(=O)oc2c(C)c3occ(-c4ccc(Br)cc4)c3cc12,inactive
22,Cc1c(C2(O)CCCCC2)[nH]c2cc(C(F)(F)F)ccc12,35.5 µM (active)
23,Cc1cc(=O)oc2cc(OC(=O)c3ccco3)ccc12,inactive

row,SMILES,Potency
1,CCOC(=O)N(C)c1c(CC)nc2c(OCc3ccc(Cl)cc3)cccn12,20 µM (active)
2,N=c1c(C(=O)NC2CCCC2)cc2c(=O)n3ccccc3nc2n1CCCN1CCOCC1,inactive
3,Cc1cccc2c(=O)n(C(=O)c3ccccc3)c(N)nc12,inactive
4,Cc1c(Cl)cccc1NC(=O)CNC(=O)CCS(=O)(=O)c1ccc(F)cc1,inactive
5,O=[N+]([O-])c1c(Nc2ccc(O)cc2)cc(Cl)c2nonc12,2.24 µM (active)
6,CCOC(=O)CCc1c(C)c2ccc3c(c2oc1=O)CN(CCCO)CO3,inactive
7,O=C(O)c1cccc(N2C(=O)c3cc4cccc(Br)c4cc3C2=O)c1,inactive
8,Cc1nc2ccc(S(=O)(=O)Nc3ccc(-c4nc5cccnc5s4)cc3)cc2s1,inactive
9,O=C1C(=O)c2ccccc2C(O)=C1CCCCl,25.1 µM (active)
10,O=C(COC(=O)c1cccnc1)NC1CCCc2ccccc21 (configuration not stated),inactive
11,COc1ccc(COc2cc(-c3cccc(OC)c3)nc3ccc(N)cc23)cc1,inactive
12,O=C(Nc1ccc[n+](-c2nc3ccccc3nc2[N-]S(=O)(=O)c2ccccc2)c1)c1ccc(Cl)cc1,11.2 µM (active)
13,O=C1c2cccc3c(O)ccc(c23)C(=O)N1Cc1ccccc1,inactive
14,CC1(C)CC(=O)c2sc(NC(=O)CCS(=O)(=O)c3ccccc3)nc2C1,37.7 µM (active)
15,CCN(C(=O)Cc1c(C(=O)O)n(CC)c2ccccc12)c1ccccc1C,inactive
16,Cc1cc(=O)oc2c(CN3CC(C)OC(C)C3)c(O)c(Cl)cc12 (configuration not stated),inactive
17,CCCCc1c(-c2ccccc2F)ncn1CCc1ccccc1OC,31.6 µM (active)
18,O=S(=O)(Nc1ccc(C(O)(C(F)(F)F)C(F)(F)F)cc1)c1cccc2ccccc12,44.7 µM (active)
19,COc1ccc(-c2nnc(C3CCN(S(=O)(=O)c4ccccc4)CC3)o2)cc1,26.7 µM (active)
20,OCC1(CC2CCCCO2)CCN(Cc2ccccc2-c2ccco2)CC1 (configuration not stated),inactive
21,CN1/C(=C\C(=O)c2cccnc2)C(C)(C)c2ccccc21,inactive
22,CC(C)CN(CC(C)C)C(S)=Nc1ccc(Cl)cc1,inactive
23,CS(=O)(=O)N(Cc1ccccc1)c1ccc(C(=O)Nc2cccc(Cl)c2)cc1,17.8 µM (active)

row,SMILES,Potency
1,COc1c(C)cc(Br)cc1C(=O)Nc1ccccc1N1CCN(C(=O)c2ccccc2)CC1,inactive
2,O=C(Nc1nnc(-c2ccc3c(c2)CCCC3)o1)c1ccccc1,39.8 µM (active)
3,COc1ccc(C(=O)OCCOc2ccccc2C(C)=O)c(O)c1,inactive
4,Cc1ccc2nc(-c3ccc(NC(=O)c4cccnc4)cc3)oc2c1,25.1 µM (active)
5,C=CC[C@@H](Cc1ccc(F)cc1)C(=O)OC[C@H]1CCCN1C(=O)[C@H](CC=C)CC(=O)N(CCO)Cc1ccccc1,35.5 µM (active)
6,CC1CCCCC1NC(=O)c1cc2c(=O)n3ccccc3nc2n1C (configuration not stated),inactive
7,CC[N+]1(C)CCC(O)(/C=C/c2ccccc2)C(C(=O)/C=C/c2ccccc2)C1 (configuration not stated),10.6 µM (active)
8,COc1ccc(NC(=O)CSc2n[nH]c(C(C)C)n2)c([N+](=O)[O-])c1,inactive
9,O=C(C[C@H]1C[C@H](C(=O)N2CCCCC2)[C@@]2(CCc3ccccc3)c3[nH]c4ccc(Cl)cc4c3CCN2C1=O)NCCCn1ccnc1,28.2 µM (active)
10,CCCc1nc2ccc(C)cn2c1Cc1ccccc1,22.4 µM (active)
11,CCCCCC(=O)N1C[C@@H](n2cc(-c3ccc(F)cc3)nn2)[C@H](O)C[C@@H]1c1ccc(Cl)cc1,31.6 µM (active)
12,COc1cc(/C=C/c2onc(C)c2[N+](=O)[O-])cc(OC)c1OC,inactive
13,COc1ccc(-c2cc(C(=O)NC3=NCCS3)c3ccccc3n2)cc1OC,inactive
14,COc1ccc(NC(=O)C2=CN3CCS(=O)(=O)N=C3C=C2)c(OC)c1,inactive
15,O=C1c2cccc(NCCCNCCO)c2C(=O)c2cccc(NCCCNCCO)c21,15 µM (active)
16,COc1cc(/C=C2\SC(=S)N(C(C(=O)O)c3ccccc3)C2=O)ccc1O (configuration not stated),17.8 µM (active)
17,Cc1ccc2nc(-c3ccc(NS(=O)(=O)c4ccc(F)cc4)cc3)sc2c1,inactive
18,COc1cccc(-c2csc(/C(C#N)=C/Nc3cc4oc5ccccc5c4cc3OC)n2)c1,inactive
19,CCC(C)NC(=O)c1sc2nc(C)c(C(=O)Nc3ccc(C)cc3C)c(-c3ccccc3Cl)c2c1N (configuration not stated),inactive
20,Cc1ccc(/C=N/NC(=O)c2cc3c(s2)CCCC3)o1,inactive
21,O=C(NCC(c1ccco1)N1CCCC1)c1cc(S(=O)(=O)N2CCOCC2)ccc1Cl (configuration not stated),inactive
22,COc1cc(/C=N/NC(=O)C(=O)NCc2ccco2)ccc1O,inactive
23,Clc1ccc(C2=Nn3c(nnc3-c3cc(-c4ccccc4)[nH]n3)SC2)cc1,35.5 µM (active)
